The target of experiment [1] is PU.1 (IVT) (UniProt P17947 1-270). Briefly: protein-binding microarray (PBM); 20 mM HEPES pH 7.9, 100 mM NaCl, 1 mM DTT, 0.2 mg/mL BSA, 0.02% Triton X-100, 2% milk, 0.4 mg/mL salmon testes DNA; 1 h; temperature not stated; high values mean tight binding. The following applies: dsDNA, one strand shown. The essentials: (§1)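 Untagged full-length PU.1 was produced by coupled human in vitro transcription/translation and incubated for 1 h on custom double-stranded DNA microarrays in HEPES pH 7.9 containing 100 mM NaCl, 2% milk and salmon testes DNA. Each array carried 20-bp genomic sites and single-nucleotide variants, with 10 probes per site (5 per orientation). Bound protein was detected with anti-PU.1 followed by a fluorescent secondary antibody. Binding values are z-scores calculated from scanned fluorescence after linear-regression normalisation.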

Experiment [2] shares this target. Described as above. The following applies: dsDNA, one strand shown. In a few lines: as §1
This is another data set of the same source.

Whole data set: some 3,700 sequences, median “z-score” near 4, cut for the highest 2% near 8.4. Many of the other results were omitted from the sample, so the highest values are more common in it than they were.

The sequence “GCCTAGCACCAAAAAGGGAAGTGCATGCTGTGCTAGGTCTTGATTCGCTTGACGCTGCTG” gave a binding signal in experiment [1] of 6.52 z-score.
Consider “GCCTAGCACAGCATGAGGAAGTGTCAGATGTGCTAGGTCTTGATTCGCTTGACGCTGCTG”, for which the binding signal in experiment [2] is 4.45 z-score.
Regarding “GCCTAGCACTTGAAAAGGAAGTGCAACAAGTGCTAGGTCTTGATTCGCTTGACGCTGCTG”, the binding signal in experiment [1] stood at 2.73 z-score.
On the same count and under the same terms, in the case of “GCCTAGCACTGAAAGAGGAACTCTCACATGTGCTAGGTCTTGATTCGCTTGACGCTGCTG” it was 4.89 z-score; in that of “GCCTAGCACAAAAAGAGGAAGTGGTTGTCGTGCTAGGTCTTGATTCGCTTGACGCTGCTG”, 8.71 z-score.
As to “GCCTAGCACAAAAAGAGGAAGTGCTTTTCGTGCTAGGTCTTGATTCGCTTGACGCTGCTG”, in experiment [1], the binding signal is 8.49 z-score.
With “GCCTAGCACAAAAAGAGGAAGAGGAATAGGTGCTAGGTCTTGATTCGCTTGACGCTGCTG”, the binding signal in experiment [2] was 5.98 z-score.
As to “GCCTAGCACAAAAAGAGGAAGTCTTTTATGTGCTAGGTCTTGATTCGCTTGACGCTGCTG”, the binding signal in experiment [1] was 8.71 z-score.
“GCCTAGCACAAAAAGAGGAAGAGAGAAAAGTGCTAGGTCTTGATTCGCTTGACGCTGCTG” displayed a binding signal in experiment [2] of 5.63 z-score.
Regarding “GCCTAGCACCAAAAGAGGAAGTCATTTATGTGCTAGGTCTTGATTCGCTTGACGCTGCTG”, the binding signal in experiment [1] came out at 8.11 z-score.
Take “GCCTAGCACAAAAGGAGGAAGTGGTTACAGTGCTAGGTCTTGATTCGCTTGACGCTGCTG”: the binding signal in experiment [2] amounted to 6.37 z-score.
“GCCTAGCACAAAAAAAGGAAGTGGTGGTTGTGCTAGGTCTTGATTCGCTTGACGCTGCTG”: the binding signal in experiment [1] worked out at 6.87 z-score.
The same measure, in the same setting: as for “GCCTAGCACAACAAGAGGAAGTGGCTTTCGTGCTAGGTCTTGATTCGCTTGACGCTGCTG”, the figure is 5.51 z-score.
The same measure, in the same setting: as for “GCCTAGCACAAAAAGAGGAAGTCGTTTTCGTGCTAGGTCTTGATTCGCTTGACGCTGCTG”, the figure is 8.57 z-score.
For the sequence “GCCTAGCACAAAAGAAGGAAGTGGTTTATGTGCTAGGTCTTGATTCGCTTGACGCTGCTG”, the binding signal in experiment [2] was 6.15 z-score.
As for “GCCTAGCACAAAAAAAGGAAGTCAAAGTCGTGCTAGGTCTTGATTCGCTTGACGCTGCTG”, the binding signal in experiment [1] was determined as 6.75 z-score.
Still for that read-out and setting: in the case of “GCCTAGCACTATTTGAGGAAGTGTGAGAAGTGCTAGGTCTTGATTCGCTTGACGCTGCTG” it was 5.91 z-score; in that of “GCCTAGCACTAAAGAGGGAAGTGGGAGCCGTGCTAGGTCTTGATTCGCTTGACGCTGCTG”, 3.74 z-score.
“GCCTAGCACGGAAAGTGGAACTGAAACTTGTGCTAGGTCTTGATTCGCTTGACGCTGCTG” displayed a binding signal in experiment [2] of 1.93 z-score.
The same measure, in the same setting: as for “GCCTAGCACGAAAAGAGGATGTGGATCTGGTGCTAGGTCTTGATTCGCTTGACGCTGCTG”, the figure is 3.52 z-score; as for “GCCTAGCACAAAAACAGGAACTGGCCAGGGTGCTAGGTCTTGATTCGCTTGACGCTGCTG”, 5.89 z-score.
The same measure, in the same setting: in the case of “GCCTAGCACCGAATGAGGAACTGATGCGGGTGCTAGGTCTTGATTCGCTTGACGCTGCTG” it was 5.03 z-score.
In turn, “GCCTAGCACGAAAAGAGGAAGTCAAAATAGTGCTAGGTCTTGATTCGCTTGACGCTGCTG” had a binding signal in experiment [1] of 8.29 z-score.
The same measure, in the same setting: in the case of “GCCTAGCACGAAATGAGGAAGTCAAATTAGTGCTAGGTCTTGATTCGCTTGACGCTGCTG” it was 7.71 z-score; in that of “GCCTAGCACAAAAAGAGGAAGTCAAATAAGTGCTAGGTCTTGATTCGCTTGACGCTGCTG”, 8.51 z-score.
Still for that read-out and setting: in the case of “GCCTAGCACAAAAAGAGGAAGTCAAATTGGTGCTAGGTCTTGATTCGCTTGACGCTGCTG” it was 8.3 z-score; in that of “GCCTAGCACGAAAAGAGGAAGTCACATTAGTGCTAGGTCTTGATTCGCTTGACGCTGCTG”, 8.62 z-score; in that of “GCCTAGCACAAAAAAAGGAAGTGGAATTAGTGCTAGGTCTTGATTCGCTTGACGCTGCTG”, 6.73 z-score.
In turn, “GCCTAGCACGAGAAGAGGAAGTCAAATAAGTGCTAGGTCTTGATTCGCTTGACGCTGCTG” displayed a binding signal in experiment [2] of 5.64 z-score.
The sequence “GCCTAGCACGAAAAGAGGAAGTCACATTGGTGCTAGGTCTTGATTCGCTTGACGCTGCTG” displayed a binding signal in experiment [1] of 8.32 z-score.
Same read-out and setting: as for “GCCTAGCACGAAAAGAGGAAGTCAGATTAGTGCTAGGTCTTGATTCGCTTGACGCTGCTG”, the figure is 8.07 z-score.
Same read-out and setting: as for “GCCTAGCACAAAAAGAGGAAGTCAAATTAGTGCTAGGTCTTGATTCGCTTGACGCTGCTG”, the figure is 8.57 z-score; as for “GCCTAGCACGAAAAGAGGAAGTCAAATTAGTGCTAGGTCTTGATTCGCTTGACGCTGCTG”, 8.43 z-score.
The sequence “GCCTAGCACAATAAGAGGAAGTCAAAATAGTGCTAGGTCTTGATTCGCTTGACGCTGCTG” registered a binding signal in experiment [2] of 6.65 z-score.

Source of the values: paper PMC6451091, “NextPBM: a platform to study cell-specific transcription factor binding and cooperativity”.
